# Measured values: PubChem BioAssay AID2417 (National Center for Advancing Translational Sciences (NCATS), 2010)
# Out of some 140,000 compounds screened, about 4,300 (3.1%) were called active. Not shown: some 21% with an inconclusive outcome. Shown is part of a subset that was picked to be rich in actives. Values without a mark were called inactive.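 Rule for the calls: active = readout at or below -70, meaning at least 70% loss of cells showing the perinucleolar compartment, a nuclear body marking cancer cells; inconclusive = readout between -30 and a set limit; inactive = the rest.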
# Experiment: High Content Assay for Compounds that inhibit the Assembly of the Perinucleolar Compartment;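 note: plate controls were DMSO wells for no effect and camptothecin positive control wells for full effect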
# Details: PC3M PTB-GFP, PNC prevalence imaging, 16 h; at 10 µM; active compounds read low
# In short: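 Compounds are pinned in duplicate onto adhered PC3M cells stably expressing GFP-tagged PTB and incubated 16 h at 37 C. Cells are then fixed, nuclei stained with Hoechst, and PNC-positive cells counted.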
row,Structure (SMILES),"activity change (PNC), negative = inhibition"
1,O=C(CCCN1C(=O)C2C3C=CC(C3)C2C1=O)N1CCN(c2ccccc2)CC1 (stereo not drawn),-106% (active)
2,COc1ccc(C2COC(=O)C2=N)c(NC(=O)c2ccccc2)c1 (stereo not drawn),-25.6%
3,Cc1ccc(OC(=O)CCC(=O)Nc2ccc(Br)cc2)cc1,-25%
4,Cc1nc(SCC(=O)Nc2cc(C)on2)c2c3c(sc2n1)CCCC3,-9.46%
5,O=C(ON=C1CCN(S(=O)(=O)c2ccccc2)CC1)c1ccc(Cl)cc1,-100% (active)
6,O=C(/C=C/c1cccs1)NCc1cccnc1,-0.603%
7,COC(=O)c1cc(C(=O)OC)cc(N2C(=O)CC(N3CCN(c4ccccc4)CC3)C2=O)c1 (stereo not drawn),-94.7% (active)
8,O=C(O)C1CC(=O)N(Cc2cccnc2)C1 (stereo not drawn),-9.97%
9,CC(=O)CCC(=O)c1ccc2ccccc2c1,36.3%
10,Cc1cc(C)cc(OCC(=O)NNC(=O)CCN2C(=O)c3ccccc3C2=O)c1,31.4%
11,CCOC(=O)N1CCN(CC(=O)c2c(C)[nH]c3ccccc23)CC1,-18.6%
12,CC(NC(=O)c1cc(-c2ccccc2)on1)c1ccccc1 (stereo not drawn),-97.3% (active)
13,Cn1c(=O)[nH]c(=O)c2c1nc(NCCCn1ccnc1)n2Cc1cccc(Br)c1,-100% (active)
14,Cc1ccc(-n2ccc(=O)c(C(=O)O)n2)cc1,-18.4%
15,Cc1ccc(Oc2cc(NC(=O)CCCn3nc(C)c([N+](=O)[O-])c3C)cc([N+](=O)[O-])c2)cc1,5%
16,Cc1nn(Cc2ccc(Cl)cc2)c(Cl)c1/C=N/NC(=O)c1cccnc1,35.8%
17,Cc1cc(C(C)(C)C)cc(C)c1N,15.5%
18,Cc1nc2ccccc2cc1OCc1ccc(F)cc1,41.2%
19,COc1ccc(OCCNS(=O)(=O)Cc2ccccc2)cc1,21.5%
20,O=C(O)c1ccc(/C=N/NC(=O)c2ccc(Br)cc2)cc1,-18.4%
21,Cc1ccc(N=C2NC(=O)c3cccc([N+](=O)[O-])c32)cc1,43.8%
22,COc1ccc(S(=O)(=O)Nc2ccc3oc(C)c(C(C)=O)c3c2)cc1,56.6%
23,Cc1ccc(C(=O)C(=S)N2CCOCC2)cc1,-3.45%
24,COc1ccc(C(=O)Nc2ccc(S(=O)(=O)NC(C)C)cc2)cc1,-112% (active)

row,Structure (SMILES),"activity change (PNC), negative = inhibition"
1,N=c1c2c(-c3ccccc3)c(-c3ccccc3)oc2ncn1Cc1ccco1,34.2%
2,CC1Cc2ccccc2N1C(=O)CSc1nc2ccccc2o1 (stereo not drawn),31.3%
3,O=C(Nc1cccc2ccccc12)N1CCN(Cc2ccc3c(c2)OCO3)CC1,-95.4% (active)
4,COc1ccc(N(C(=O)c2ccc(C)cc2)S(=O)(=O)c2cccs2)cc1,19.1%
5,COc1ccc(CNC(=O)CCCn2nc(C)c([N+](=O)[O-])c2C)cc1,1.72%
6,CC(=O)c1ccc(NC(=O)N[C@@H](Cc2ccccc2)C(=O)O)cc1,64.7%
7,Cc1cc(C)nc(NC(=O)Nc2ccccc2C(F)(F)F)n1,-23.4%
8,COc1cc(NC(=O)c2ccccc2NS(=O)(=O)c2ccc(Cl)s2)cc(OC)c1,-4.27%
9,Cc1cccc2cc3c(N)c(C(=O)N4CCCc5ccccc54)sc3nc12,-97.5% (active)
10,O=C(COC(=O)c1c2c(nc3ccccc13)/C(=C\c1cccs1)CCC2)Nc1ccccc1Cl,-25.2%
11,CCC1(C(=O)c2ccccc2)C(c2cccc([N+](=O)[O-])c2)C1(C(=O)OC)C(=O)OC (stereo not drawn),-9.15%
12,COC(=O)[C@@H]1CC[C@H](C)[C@@H](c2ccc(C)cc2)N1C(=O)c1ccc(/C=N/O[C@H](C)c2cn([C@@H]3COC[C@H]3O)nn2)cc1,39.9%
13,COc1ccc(-c2nc(-c3ccccc3)no2)c(OC)c1,-102% (active)
14,Cc1cnc(NC(=O)CSc2nnc(-c3ccc(Cl)cc3Cl)n2N)s1,-100% (active)
15,c1ccc2cc3c(NCCN4CCOCC4)ccnc3cc2c1,-103% (active)
16,COc1ccc(CCNC(=O)c2ccco2)cc1,24.7%
17,CCCCCNC(=O)c1cccnc1SCC(=O)Nc1ccccc1OC,-119% (active)
18,COc1ccc(-c2cc(C(F)(F)F)n3nc(C(=O)N4CCOCC4)c(Cl)c3n2)cc1,-106% (active)
19,CCC(NC(=O)c1ccccc1NC(=O)c1ccccc1)C(=O)NNC(=O)CSc1nc2ccccc2o1 (stereo not drawn),-4.05%
20,CCOC(=O)C1CCc2nc3ccccc3c(=O)n21 (stereo not drawn),-123% (active)
21,CN1/C(=C\C(=O)c2cccnc2Cl)C(C)(C)c2ccccc21,78%
22,COc1ccccc1NC(=O)c1ccc2nc(N3C(=O)CCC3=O)sc2c1,133%
23,CN(CC(=O)NCCc1ccccc1)S(=O)(=O)c1cnc[nH]1,-5.8%
24,CCOC(=O)NN1C(=O)c2ccccc2NC1c1cccc(O)c1 (stereo not drawn),-6.12%

row,Structure (SMILES),"activity change (PNC), negative = inhibition"
1,COc1ccc(CCC(=O)OCC(=O)Nc2ccc(C)c(S(=O)(=O)N(C)C)c2)cc1,34.8%
2,CC(C)CNC(=O)COC(=O)/C=C/c1ccco1,0.199%
3,COc1cccc(NC(=O)CN2CCN(c3nc(-c4cccc(OC)c4)cs3)CC2)c1,43%
4,CCCCN=C1N/C(=C\c2ccco2)C(=O)N1c1ccccc1,-16.5%
5,CCc1ccc(C(=O)OCC(=O)Nc2cccc(S(=O)(=O)NC3=NCCCCC3)c2)cc1,14.5%
6,O=C(NNC1CC(=O)N(c2cccc(Cl)c2)C1=O)c1cccnc1 (stereo not drawn),-121% (active)
7,O=C(c1cccs1)n1nc(NCc2ccccc2)nc1NCc1ccccc1,-4.14%
8,Cc1cc(Cl)c(S(=O)(=O)NCC2CCCO2)cc1OCC(N)=O (stereo not drawn),9.99%
9,CCN(CC)CCn1c(/N=C/c2cc(Br)ccc2O)nc2ccccc21,21.6%
10,CCCCN(CC)C(=O)c1ccccc1Oc1ccccc1,6.14%
11,Cc1ccc(S(=O)(=O)N2CCCC2C(=O)OCc2nc3sc(C)c(C)c3c(=O)[nH]2)cc1 (stereo not drawn),7.12%
12,CCOC(=O)C(C)Sc1nnc(CSc2nc3nc(C)cc(C)n3n2)o1 (stereo not drawn),-12%
13,CCOc1ccccc1Nc1nnc(SCC(=O)Nc2cc(C)on2)s1,1.96%
14,O=C(NC1CCN(Cc2ccccc2)CC1)c1c(F)cccc1F,-1.56%
15,NNC(=O)c1ccc(Cl)cc1Cl,5.71%
16,Cc1ccc(-c2csc(SCC(=O)Nc3cc(C)on3)n2)cc1,32.6%
17,Cc1ccccc1CN(c1ccc(C(=O)NCC2CCCO2)cc1)S(C)(=O)=O (stereo not drawn),-1.65%
18,COc1ccc(C(=O)O/N=C(\N)Cc2ccc(Cl)cc2Cl)cc1OC,-26.7%
19,COc1ccc(C2SCCN2S(=O)(=O)c2ccccc2)cc1OC (stereo not drawn),-9.05%
20,Cn1cc([N+](=O)[O-])c(C(=O)Nc2cnn(Cc3ccc(F)cc3)c2)n1,-17%
21,CN(CC(=O)Nc1ccc(S(=O)(=O)N2CCCC2)cc1)Cc1ccc(Cl)c(Cl)c1,14.3%
22,O=C(Nc1cn(-c2ccccc2)nc1-c1ccccc1)c1ccccc1,22.3%
23,OCCCN1c2ccccc2Nc2nnc(-c3ccccc3)cc21,-15.1%
24,CCOC(=O)C1C(=O)C=C(c2ccc(OC)cc2)CC1c1ccco1 (stereo not drawn),27.1%

row,Structure (SMILES),"activity change (PNC), negative = inhibition"
1,N/C(=N\OC(=O)N1c2ccccc2Sc2ccccc21)c1ccc(Br)cc1,-113% (active)
2,COc1cccc2c(C)c(C(=O)O)[nH]c12,-100% (active)
3,CCn1c(Cc2ccccc2)nnc1SCC(=O)Nc1ccccc1,-27.9%
4,COc1ccc(C(=O)NC2(C(F)(F)F)NC(=O)N(CCCc3ccccc3)C2=O)c(OC)c1OC (stereo not drawn),-8.14%
5,CCNS(=O)(=O)c1ccc(NC(=O)c2cncc(Br)c2)cc1,6.83%
6,O=C(NC1CCN(C(=S)NCc2ccco2)CC1)c1ccc(F)cc1,-100% (active)
7,COc1ccccc1N1CCN(Cc2nnnn2CCc2ccccc2)CC1,-5.45%
8,COc1ccc(C(=O)COC(=O)c2ccc3ccccc3n2)cc1,-89.8% (active)
9,CCCC/S(C)=N/S(=O)(=O)c1ccc(C)cc1 (stereo not drawn),24.9%
10,CCc1ccc(C2C(C#N)=C(N)Oc3n[nH]c(CC(=O)OC)c32)cc1 (stereo not drawn),18.8%
11,CC(OC(=O)c1ccccc1N1C(=O)C2C3CCC(C3)C2C1=O)C(=O)c1ccccc1 (stereo not drawn),-15.7%
12,CCOc1ccc2nc(Nc3nc4ccc(NC(C)=O)cc4s3)sc2c1,10%
13,O=C(Oc1ccc([N+](=O)[O-])cc1)c1ccc2ccccc2n1,-25.3%
14,CCOC(=O)NC(=O)C(=CNc1cccc(OC)c1)C(=O)NC(=O)OCC,45.4%
15,COc1cccc(NC(=S)NCc2ccco2)c1,14.5%
16,Cc1nnnn1/C(=C\c1ccccc1)C(=O)OCC(=O)N1CC2(C)CC1CC(C)(C)C2 (stereo not drawn),23.1%
17,CCOC(=O)C1=C(CSc2nnnn2C)N(C)C(=O)NC1c1ccccc1 (stereo not drawn),19.9%
18,Cc1ccc2c(Cl)c(C(=O)NCCCn3ccnc3)sc2c1,-3.58%
19,CCOc1ccc(NC(=O)Nc2cc(C)ccc2OC)cc1,-3.12%
20,Cc1ccc(Cn2c(NC(=O)c3ccco3)nc3ccccc32)cc1,2.65%
21,Cc1c(C2=CCN(S(=O)(=O)c3ccc(Cl)cc3)CC2)c2ccccc2n1C,30.7%
